Among the data in PubChem BioAssay (NCI) are growth values, retold here.

This is part of a sample that, as a whole, favours compounds with a hit. Of some 83,000 tested, about 20% had one in any assay.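 Testing used 96-well plates and a 48-hour single-concentration exposure. Example: -40 means 40% of the starting cells died.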 Unmarked numbers belong to inactive results. Calls of active or inactive are those of the source. Rule for the calls: active = growth percent below 10; inactive = the rest.

Some test systems named below: HCT-15 colon; HT29 colon; SNB-75 CNS; SNB-19 CNS; U251 CNS; PC-3 prostate; SK-MEL-5 melanoma; UACC-62 melanoma; LOX IMVI melanoma; SK-MEL-28 melanoma; SK-MEL-2 melanoma; EKVX NSCLC; SN12C renal; UO-31 renal; TK-10 renal; ACHN renal; CAKI-1 renal; A498 renal; CCRF-CEM leukemia; MOLT-4 leukemia.
Test in all cases: NCI-60 one-dose screen, 48 h (100 = growth as untreated, 0 = no growth, -100 = all killed)
Conditions in all cases: 10 µM

Take `OCCNc1oc(-c2ccccc2)nc1[P+](c1ccccc1)(c1ccccc1)c1ccccc1`: the growth in the assay on HCT-15 colon was 77.8%; in the assay with HT29 colon, 10.4%; with SNB-75 CNS, -1.51% (active); in the assay on SNB-19 CNS, 4.29% (active); in the assay on U251 CNS, 14.7%; in the assay on PC-3 prostate, 10.6%. The growth in the assay on SK-MEL-5 melanoma was -100% (active); with UACC-62 melanoma, -66.4% (active); in the assay with LOX IMVI melanoma it was 2.03% (active); in the assay on SK-MEL-28 melanoma it was 3.6% (active); in the assay with SK-MEL-2 melanoma, -31.8% (active); in the assay on EKVX NSCLC, 23.8%. Moreover, the growth in the assay with SN12C renal was 2.4% (active); in the assay on UO-31 renal it was 71.8%; in the assay on TK-10 renal, 32.4%; in the assay with ACHN renal, 84.4%; in the assay on CAKI-1 renal, 75.1%; in the assay with A498 renal, 74.6%. Besides, the growth in the assay on CCRF-CEM leukemia was 9.78% (active); with MOLT-4 leukemia, 10.2%.

Take `CN1CCc2c(sc3ncnc(N/N=C/c4cn(-c5ccccc5)nc4-c4ccc(Cl)cc4)c23)C1`: the growth in the assay on HCT-15 colon is 7.13% (active); in the assay on HT29 colon, 5.95% (active); in the assay with SNB-75 CNS it was 74.1%; in the assay with SNB-19 CNS, 34.3%; in the assay on U251 CNS, 18.2%; in the assay with PC-3 prostate, 55.2%. For the same compound, the growth in the assay with SK-MEL-5 melanoma was 30.7%; in the assay with UACC-62 melanoma, 9.22% (active); in the assay with LOX IMVI melanoma it was -65.7% (active); in the assay with SK-MEL-28 melanoma it was 45%; with SK-MEL-2 melanoma, 36.3%; in the assay on EKVX NSCLC, 19.8%. Besides, the growth in the assay on SN12C renal is 24.9%; in the assay on UO-31 renal, 15.4%; in the assay with TK-10 renal, 49.9%; with ACHN renal, 21.7%; in the assay on CAKI-1 renal it was 23.8%; in the assay with A498 renal it was 94.1%. Also, the growth with CCRF-CEM leukemia is 11.4%; with MOLT-4 leukemia, 18.2%.

In the case of `COc1ccsc1/C=N/NC(=O)c1[nH]c2ccc(Br)cc2c1-c1ccccc1`, the growth with HCT-15 colon was 1.32% (active); in the assay with HT29 colon, -12.2% (active); in the assay with SNB-75 CNS it was 20.1%; in the assay on SNB-19 CNS it was 21.8%; with U251 CNS it was 6.55% (active); with PC-3 prostate it was 5.35% (active). For the same compound, the growth with SK-MEL-5 melanoma is -47.3% (active); with UACC-62 melanoma, 9.1% (active); with LOX IMVI melanoma, -18% (active); in the assay on SK-MEL-28 melanoma, 30.8%; with SK-MEL-2 melanoma it was 20.7%; with EKVX NSCLC, 15.2%. For the same compound, the growth with SN12C renal was -3.76% (active); with UO-31 renal, 11.4%; in the assay on TK-10 renal it was 16.1%; in the assay on ACHN renal, -0.91% (active); in the assay with CAKI-1 renal it was 3.46% (active); with A498 renal it was 20.3%. Further, the results for the growth in the assay with CCRF-CEM leukemia and in the assay with MOLT-4 leukemia were -12.5% (active) and -11.4% (active), respectively.

Take `COc1cccc(-c2ccnc(/N=C(\N)Nc3ccc(S(=O)(=O)Nc4nc(C)cc(C)n4)cc3)n2)c1`: the growth with HCT-15 colon is 104%; in the assay with HT29 colon, 106%; in the assay on SNB-75 CNS it was 77.5%; with SNB-19 CNS it was 101%; in the assay on U251 CNS it was 101%; with PC-3 prostate, 91.2%. In addition, the growth in the assay on SK-MEL-5 melanoma was 99.6%; in the assay with UACC-62 melanoma, 102%; in the assay with LOX IMVI melanoma it was 85.8%; in the assay on SK-MEL-28 melanoma, 112%; in the assay with SK-MEL-2 melanoma, 100%; in the assay with EKVX NSCLC, 92.7%. Further, the growth was 100% in the assay on SN12C renal; 64.1% in the assay on UO-31 renal; 111% with TK-10 renal; 97.3% in the assay on ACHN renal; 80.4% in the assay on CAKI-1 renal; 114% in the assay on A498 renal. Further, the values for the growth in the assay on CCRF-CEM leukemia and with MOLT-4 leukemia were 98.5% and 101%, respectively.

For `CC(C)C1=C[C@@]23CC[C@@H]4[C@](C)(CCC[C@]4(C)C(=O)NCc4ccccc4)[C@H]2C[C@@H]1[C@H]1C(=O)OC(=O)[C@H]13`, the growth in the assay with HCT-15 colon is 9.01% (active); in the assay on HT29 colon, 18.8%; in the assay with SNB-75 CNS it was 69.6%; in the assay with SNB-19 CNS, 37.9%; in the assay with U251 CNS, 25.1%; in the assay on PC-3 prostate, 33.3%. The growth with SK-MEL-5 melanoma is 72.2%; in the assay with UACC-62 melanoma, 50.2%; in the assay with LOX IMVI melanoma, -8.46% (active); with SK-MEL-28 melanoma it was 68.1%; in the assay on SK-MEL-2 melanoma, 47%; with EKVX NSCLC it was 33.9%. Moreover, the growth in the assay with SN12C renal was 52.1%; in the assay with UO-31 renal it was 43.4%; with TK-10 renal, 44.9%; with ACHN renal, 25.7%; with CAKI-1 renal it was 77.1%; in the assay on A498 renal, 85.2%. In addition, the growth with CCRF-CEM leukemia was 16.7%; in the assay on MOLT-4 leukemia it was 15.5%.

As for `CC1(C)CC[C@]2(C(=O)N3CCOCC3)CC[C@]3(C)C(=CC[C@@H]4[C@@]5(C)CC[C@H](NCO)C(C)(C)[C@@H]5CC[C@]43C)[C@H]2C1`, the growth with HCT-15 colon was -83% (active); in the assay on HT29 colon, -60.8% (active); in the assay with SNB-75 CNS, -93.2% (active); in the assay with SNB-19 CNS, -95.8% (active); in the assay with U251 CNS, -88.7% (active); with PC-3 prostate it was -61.6% (active). In addition, the growth in the assay on SK-MEL-5 melanoma is -97.6% (active); in the assay on UACC-62 melanoma, -93.9% (active); with LOX IMVI melanoma it was -83.8% (active); with SK-MEL-28 melanoma, -98.9% (active); in the assay on SK-MEL-2 melanoma, -82% (active); with EKVX NSCLC, -87.8% (active). Besides, the growth in the assay on SN12C renal is -91% (active); in the assay on UO-31 renal, -100% (active); in the assay on TK-10 renal, -82% (active); in the assay with ACHN renal, -100% (active); in the assay with CAKI-1 renal, -96.2% (active); with A498 renal it was -91.5% (active). In the assay on CCRF-CEM leukemia, the growth is -33.8% (active).

Take `Nc1cccnc1/C=N/NC(=S)NCCNC(=O)c1ccc(-n2nc(-c3ccccc3O)nc2-c2ccccc2O)cc1`: the growth in the assay with HCT-15 colon was 17.9%; in the assay on HT29 colon it was -42.8% (active); in the assay with SNB-75 CNS, 48.1%; with SNB-19 CNS, 13.2%; with U251 CNS, 12.4%; with PC-3 prostate, 9.05% (active). Further, the growth was -42% (active) in the assay on SK-MEL-5 melanoma; -62.6% (active) with UACC-62 melanoma; -45.2% (active) in the assay with LOX IMVI melanoma; 14.8% in the assay on SK-MEL-28 melanoma; -4.94% (active) with SK-MEL-2 melanoma; 2.53% (active) in the assay on EKVX NSCLC. The growth was 5.7% (active) in the assay with SN12C renal; -3.95% (active) in the assay on UO-31 renal; 12.3% in the assay on TK-10 renal; 2.89% (active) in the assay on ACHN renal; 4.97% (active) with CAKI-1 renal; 73.7% in the assay on A498 renal. Further, the growth in the assay with CCRF-CEM leukemia was -6.46% (active); in the assay with MOLT-4 leukemia, 11.8%.
